Laboratory results as given in the OligoGym collection.

Target: GPBAR1
Test: pooled miR-30 sensor sort-seq; sequence = guide strand
Details: shRNA
Note: reference of the scale not given here.

Row | Sequence | sensor-assay potency score (higher = more potent)
1 | TGCACTGGCACTTCCTAGGGAG | -0.377
2 | ACTGCTTTGGCTGCTTGGGTGG | -1.37
3 | CTGTGTAGCGCTGATCGCCCAG | -1.64
4 | TTGGGTGGTAGGCAATGCTGGG | -0.797
5 | AGGAGGGACAACAGTGTCCCAG | -1.92
6 | ATGTGGGCAATGCCAGACCCGT | -2.11
7 | TGCTTTGGCTGCTTGGGTGGTA | -0.379
8 | TTCCACAGCCCTGGCAATGTGG | -1.2
9 | TGGTAGGCAATGCTGGGGCCGG | -1.84
10 | TGGGTGGTAGGCAATGCTGGGG | -1.2
11 | TGTGTAGCGCTGATCGCCCAGC | -1.16
12 | TAGCGCTGATCGCCCAGCCCCA | -1.62

Target: GPIHBP1
Test: as above
Details: shRNA

Row | Sequence | sensor-assay potency score (higher = more potent)
13 | TTCCTCTTCCTCCTGCTGTGTC | -0.491
14 | TTCCTCGTCGTAGTCATCTGGC | -0.201
15 | ATCCTCATCTTCCTCGTCGTAG | -0.474
16 | TCATCTTCCTCGTCGTAGTCAT | -0.418
17 | ATGTGAGCAGTTCTGCGTCAGG | -1.72
18 | TTGTGCAGGTCTGGCCATGTGA | -0.97
19 | ATGAGGGTTGTGCAGGTCTGGC | -1.69
20 | TTCAACCTCATCCTCATCTTCC | -0.334
21 | TGTTGGTCTCCTCCTCTTCAAC | -1.59
22 | TTCTGCGTCAGGTTGCAGCGCT | -0.795
23 | TCGTCGTAGTCATCTGGCCCGT | -1.29
